{"source": "PubChem BioAssay AID652115", "about": "(Broad Institute, 2013)", "note": "Several values for one entry are separate records, joined by “and”; a condition that tells them apart may be missing. Equal entries are not always repeated. Screen size: about 330,000 compounds; about 3,800 (1.2%) were called active. Cut-off read from the data, not from the text of the source: active = inhibition above about 15%; inconclusive = no clear call, values can overlap the other calls; inactive = below that. The list comes from a sample in which actives are over-represented; it also holds similar structures and randomly drawn compounds.", "data": [{"biological_target": "NAD-dependent protein deacylase sirtuin-5, mitochondrial (Homo sapiens) (UniProt Q9NXA8)", "sequence (Q9NXA8 whole entry, looked up)": "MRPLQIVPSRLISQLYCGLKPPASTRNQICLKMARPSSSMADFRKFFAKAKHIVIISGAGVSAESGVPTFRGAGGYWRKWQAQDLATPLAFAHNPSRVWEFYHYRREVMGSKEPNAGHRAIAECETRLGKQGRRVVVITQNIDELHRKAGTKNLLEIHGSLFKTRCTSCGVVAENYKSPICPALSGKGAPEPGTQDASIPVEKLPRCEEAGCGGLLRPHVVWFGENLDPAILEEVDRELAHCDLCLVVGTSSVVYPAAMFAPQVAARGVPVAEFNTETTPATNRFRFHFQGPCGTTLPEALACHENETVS", "assay": "blockers of sirtuin-5 deacylase activity – biochemical, fluorescence imaging, single point, set 5, primary screen (AID 652115)", "settings": "Purified SirT5, succinyl-peptide AMC, trypsin-coupled fluorescence; at 15 µM; stronger effect = higher value", "values": [{"smiles": "CN1C(=O)c2cc(NC(=O)c3cscn3)ccc2OC[C@@H]2O[C@H](CC(=O)N3CCCCC3)CC[C@H]21", "inhibition": "10.6% (inactive)"}, {"smiles": "Cc1ccc(NC(=O)Cc2nnc(SCC(=O)Nc3nncs3)n2C)cc1", "inhibition": "17.8% (active)"}, {"smiles": "COCC#Cc1cnc2c(c1)C(=O)N([C@@H](C)CO)C[C@@H](C)[C@@H](CN(C)S(=O)(=O)c1cccc(OC)c1)O2", "inhibition": "-3.81% (inactive)"}, {"smiles": "COCC(=O)N1CC2(C1)[C@@H](c1ccc(-c3cccc(F)c3)cc1)[C@@H](CO)N2C(=O)COC", "inhibition": "-1.31% (inactive)"}, {"smiles": "C[C@H]1CN([C@@H](C)CO)S(=O)(=O)c2ccc(-c3cccc(C#N)c3)cc2O[C@H]1CN(C)CC1CC1", "inhibition": "-0.017% (inactive)"}, {"smiles": "CO[C@H]1CN(C)C(=O)c2ccc(NC(=O)CC(F)(F)F)cc2OC[C@@H](C)N(C(=O)c2ccccc2F)C[C@@H]1C", "inhibition": "4.25% (inactive)"}, {"smiles": "Cc1ccc(C)c(NC(=O)c2ccc3nccnc3c2)c1", "inhibition": "0.033% (inactive)"}, {"smiles": "C[C@H]1CN([C@@H](C)CO)S(=O)(=O)c2ccc(C#Cc3ccncc3)cc2O[C@@H]1CN(C)C(=O)Nc1ccc2c(c1)OCO2", "inhibition": "4.3% (inactive)"}, {"smiles": "CCN(CC(=O)NCCc1ccccc1)S(=O)(=O)c1ccccc1", "inhibition": "13.5% (inactive)"}, {"smiles": "C[C@H]1CN([C@@H](C)CO)S(=O)(=O)c2ccc(-c3cccc(F)c3)cc2O[C@@H]1CN(C)C", "inhibition": "-1.74% (inactive) and 0.129% (inactive) and -10.4% (inactive)"}, {"smiles": "CCCC#Cc1ccc([C@H]2[C@H](CO)N3CCCCN(S(=O)(=O)CC)C[C@@H]23)cc1", "inhibition": "-5.72% (inactive)"}, {"smiles": "COc1ccc(CN(C)C[C@H]2OCCCC[C@@H](C)Oc3ccc(NS(=O)(=O)c4ccccc4)cc3C(=O)N([C@@H](C)CO)C[C@@H]2C)cc1", "inhibition": "-2.94% (inactive)"}, {"smiles": "C[C@H](CO)N1C[C@H](C)[C@H](CN(C)CC2CCCCC2)OCCCC[C@H](C)Oc2ccc(NC(=O)c3ccncc3)cc2C1=O", "inhibition": "2.1% (inactive)"}, {"smiles": "CC(C)CCC(C)NC(=O)c1ccc2nccnc2c1", "note": "(stereo not given)", "inhibition": "7.36% (inactive)"}, {"smiles": "O=C(C[C@@H]1CC[C@@H]2[C@H](COC[C@H](O)CN2Cc2cccc(C(F)(F)F)c2)O1)NCc1ccc(F)cc1", "inhibition": "16.6% (active)"}, {"smiles": "CCCNC(=O)N(C)C[C@H]1Oc2ncc(-c3cccc(C#N)c3)cc2C(=O)N([C@@H](C)CO)C[C@H]1C", "inhibition": "0.845% (inactive)"}, {"smiles": "COc1ccc(S(=O)(=O)Nc2ccc3c(c2)C(=O)N([C@H](C)CO)C[C@H](C)[C@@H](CN(C)Cc2ccc(-c4ccccc4)cc2)O3)cc1", "inhibition": "16.6% (active)"}, {"smiles": "CCN(CC(=O)Nc1ccc2c(c1)OCO2)S(=O)(=O)c1ccccc1", "inhibition": "-11.2% (inactive)"}, {"smiles": "COc1ccc2c3c(n(C)c2c1)[C@H](CO)N(C)CC31CN(S(=O)(=O)c2cccc(C)c2)C1", "inhibition": "4.2% (inactive)"}, {"smiles": "O=C(C[C@@H]1C[C@H]2c3cc(NS(=O)(=O)c4ccc(F)cc4)ccc3O[C@H]2[C@@H](CO)O1)NCc1ccccc1F", "inhibition": "2.14% (inactive)"}, {"smiles": "CCOC(=O)C(C)Oc1cccc2c(=O)n(CC(=O)NCCc3ccc(OC)c(OC)c3)ccc12", "note": "(stereo not given)", "inhibition": "-3.89% (inactive)"}, {"smiles": "COCC(=O)N1C[C@H]2[C@@H](c3ccccc31)[C@@H](CO)N2C(=O)NC(C)C", "inhibition": "0.583% (inactive)"}, {"smiles": "C[C@@H]1CCCCO[C@H](CN(C)S(=O)(=O)c2ccc(F)cc2)[C@H](C)CN([C@@H](C)CO)C(=O)c2cc(NS(=O)(=O)c3ccccc3)ccc2O1", "inhibition": "4.58% (inactive)"}, {"smiles": "C[C@H]1CN([C@@H](C)CO)C(=O)c2cc(-c3ccccc3F)cnc2O[C@@H]1CN(C)C", "inhibition": "-1.72% (inactive)"}, {"smiles": "COc1ccc(S(=O)(=O)N(C)C[C@H]2OCCCC[C@H](C)Oc3ccc(NS(=O)(=O)c4ccc(F)cc4)cc3C(=O)N([C@@H](C)CO)C[C@@H]2C)cc1", "inhibition": "20.4% (active)"}, {"smiles": "O=C(C[C@@H]1CC[C@@H]2[C@H](COC[C@H](O)CN2Cc2cccc(F)c2)O1)NCc1ccncc1", "inhibition": "-0.883% (inactive)"}, {"smiles": "Cc1ccc(F)cc1S(=O)(=O)N[C@@H]1CCN(Cc2ccc(-c3ccccc3)cc2)C1", "inhibition": "4.54% (inactive)"}, {"smiles": "CC(C)NC(=O)N(C)C[C@@H]1Oc2ccc(NC(=O)C3CC3)cc2C(=O)N([C@@H](C)CO)C[C@H]1C", "inhibition": "0.185% (inactive)"}, {"smiles": "CC(C)(O)C#Cc1ccc(CNC[C@H]2O[C@@H](n3cnc4c(=O)[nH]c(N)nc43)[C@H](O)[C@@H]2O)s1", "inhibition": "-5.95% (inactive)"}, {"smiles": "COc1ccccc1OCC(=O)OCc1cc(-c2ccco2)on1", "inhibition": "18.8% (active)"}, {"smiles": "CC(C)(C)c1cc(C(=O)NN)n(Cc2ccc(Cl)cc2Cl)n1", "inhibition": "1.67% (inactive)"}, {"smiles": "C[C@H](O)C#Cc1cnc2c(c1)C(=O)N([C@@H](C)CO)C[C@H](C)[C@@H](CN(C)C(=O)c1ccccc1)O2", "inhibition": "-1.59% (inactive)"}, {"smiles": "COCC(=O)Nc1ccc2c(c1)[C@H]1C[C@H](CC(=O)NCc3ccc(OC)cc3)O[C@@H](CO)[C@H]1O2", "inhibition": "-0.814% (inactive)"}, {"smiles": "O=C(COC(=O)c1ccc([N+](=O)[O-])o1)NC12CC3CC(CC(C3)C1)C2", "inhibition": "-5.22% (inactive)"}, {"smiles": "O=C(N[C@@H]1CC[C@@H](CC(=O)N2CCc3ccccc3C2)O[C@H]1CO)C1CC1", "inhibition": "3.34% (inactive)"}, {"smiles": "C[C@H](CO)N1C[C@H](C)[C@@H](CN(C)C(=O)Nc2ccnc(N3CCOCC3)c2)OCc2ccccc2-c2c(n(C)c3ccccc23)C1=O", "inhibition": "-5.68% (inactive)"}, {"smiles": "Cc1noc(C)c1NC(=O)N[C@H]1C=C[C@@H](CC(=O)Nc2ccccc2)O[C@H]1CO", "inhibition": "1.42% (inactive)"}, {"smiles": "O=C(NNc1ncnc2c1cnn2-c1ccccc1)c1ccco1", "inhibition": "16.9% (active)"}, {"smiles": "Nc1nc2c(ncn2[C@@H]2O[C@H](CNCc3ccc(OCCCN4CCOCC4)cc3)[C@@H](O)[C@H]2O)c(=O)[nH]1", "inhibition": "22.3% (active)"}, {"smiles": "CC(C)c1nnc(NC(=O)CCC(=O)N2CCN(c3cccc(Cl)c3)CC2)s1", "inhibition": "0.459% (inactive)"}, {"smiles": "C[C@@H]1CN([C@@H](C)CO)C(=O)Cc2cc(NC(=O)Cc3ccccc3)ccc2O[C@@H]1CN(C)Cc1ccc(Oc2ccccc2)cc1", "inhibition": "15.7% (active)"}, {"smiles": "COC(=O)C1=C(C)N(C)C(=O)NC1c1ccc([N+](=O)[O-])o1", "note": "(stereo not given)", "inhibition": "17.2% (active)"}, {"smiles": "C[C@@H]1CN([C@@H](C)CO)S(=O)(=O)c2ccc(C#CCN(C)C)cc2O[C@@H]1CN(C)S(=O)(=O)c1cccc(F)c1", "inhibition": "2.43% (inactive)"}, {"smiles": "COc1ccc(S(=O)(=O)Nc2cccc3c2O[C@@H](CN(C)Cc2ccc(-c4ccccc4)cc2)[C@H](C)CN([C@H](C)CO)C3=O)cc1", "inhibition": "19.6% (active)"}, {"smiles": "O=C(C[C@H]1C=C[C@H](NC(=O)Cc2ccccn2)[C@@H](CO)O1)NCCc1ccccc1", "inhibition": "6.76% (inactive)"}, {"smiles": "CC(C)NC(=O)N(C)C[C@H]1Oc2ncc(-c3ccc(C(=O)N(C)C)cc3)cc2C(=O)N([C@H](C)CO)C[C@H]1C", "inhibition": "-4.27% (inactive)"}, {"smiles": "CC=Cc1ccc2n(c1=O)C[C@H]1[C@H](CO)[C@@H](C(=O)N3CCCCC3)N(Cc3ccccn3)[C@@H]21", "note": "(mixture of isomers)", "inhibition": "3.91% (inactive)"}, {"smiles": "Cc1noc(C)c1S(=O)(=O)N(C)C[C@H]1Oc2ccc(NC(=O)C3CC3)cc2C(=O)N([C@H](C)CO)C[C@@H]1C", "inhibition": "20.9% (active)"}, {"smiles": "C[C@H]1CCCCO[C@@H](CN(C)Cc2ccccc2)[C@@H](C)CN([C@@H](C)CO)C(=O)c2cc(NC(=O)Cc3ccccc3)ccc2O1", "inhibition": "2.55% (inactive)"}, {"smiles": "CN(C)S(=O)(=O)N1CCN(c2ccc([N+](=O)[O-])cc2)CC1", "inhibition": "17.4% (active)"}, {"smiles": "CCC(=O)N1C[C@@H](C)[C@H](OC)CN(C)C(=O)c2ccc(NC(=O)c3ccc(F)cc3)cc2OC[C@@H]1C", "inhibition": "-5.95% (inactive)"}, {"smiles": "C/C=C/c1ccc2c(c1)O[C@H](CN(C)Cc1ccccc1)[C@H](C)CN([C@@H](C)CO)S2(=O)=O", "inhibition": "3.6% (inactive)"}, {"smiles": "CCCNC(=O)C[C@H]1C[C@@H]2c3cc(NC(=O)NC4CCCC4)ccc3O[C@@H]2[C@@H](CO)O1", "inhibition": "-4.3% (inactive)"}, {"smiles": "Cc1ccc(-c2cnc3c(c2)C(=O)N([C@H](C)CO)C[C@H](C)[C@@H](CN(C)C(=O)c2cccc(F)c2)O3)cc1", "inhibition": "-11.3% (inactive)"}, {"smiles": "NC(=O)c1ccc(NC(=O)COC(=O)c2c3c(nc4ccccc24)/C(=C\\c2ccc4c(c2)OCO4)CCC3)cc1", "inhibition": "-2.29% (inactive)"}, {"smiles": "C[C@H]1CN([C@@H](C)CO)S(=O)(=O)c2ccc(C#CC3CCCC3)cc2O[C@H]1CN(C)C(=O)Cc1ccncc1", "inhibition": "-0.107% (inactive)"}, {"smiles": "Cc1ccc(NC2=C(Cl)C(=O)OC2OC(=O)c2ccccc2C)cc1", "note": "(stereo not given)", "inhibition": "17.3% (active)"}, {"smiles": "O=C(CC1CC1)Nc1ccc2c(c1)[C@@H]1C[C@@H](CC(=O)NC3CCCCC3)O[C@@H](CO)[C@@H]1O2", "inhibition": "-2.5% (inactive)"}, {"smiles": "COCCCNC(=O)[C@@]1(C)c2ccccc2C(=O)N(Cc2ccc(OC(F)(F)F)cc2)[C@H]1c1ccc(CO)cc1", "inhibition": "0.166% (inactive)"}, {"smiles": "COc1cccc(S(=O)(=O)N(C)C[C@@H]2Oc3cc(C#CCN(C)C)ccc3S(=O)(=O)N([C@@H](C)CO)C[C@@H]2C)c1", "inhibition": "-0.424% (inactive)"}, {"smiles": "O=C(Cc1ccc([N+](=O)[O-])cc1)NCCS(=O)(=O)N1CCN(c2ccccc2)CC1", "inhibition": "-5.2% (inactive)"}, {"smiles": "C[C@@H]1CN([C@@H](C)CO)C(=O)c2cc(C#CC3CCCCC3)cnc2O[C@H]1CN(C)S(=O)(=O)c1ccccc1", "inhibition": "17.9% (active)"}, {"smiles": "CCNC(=O)c1cc2c(c(-c3cccc(C4=CCCC4)c3)n1)[C@H](CCO)N([S@@](=O)C(C)(C)C)C2", "inhibition": "13.7% (inactive)"}, {"smiles": "CO[C@H]1CN(C)C(=O)c2ccc(NC(=O)c3cnccn3)cc2OC[C@H](C)N(C)C[C@@H]1C", "inhibition": "0.983% (inactive)"}, {"smiles": "COc1ccc(NC(=O)N(C)C[C@@H]2OCCCC[C@H](C)Oc3ccc(NS(=O)(=O)c4cccs4)cc3C(=O)N([C@@H](C)CO)C[C@@H]2C)cc1", "inhibition": "-0.093% (inactive)"}, {"smiles": "COCCN1C(=O)N[C@@H](c2ccccc2)C(C(=O)OC)=C1C", "inhibition": "-1.66% (inactive)"}, {"smiles": "O=C(C[C@H]1CC[C@H]2[C@@H](COC[C@@H](O)CN2Cc2ccccc2F)O1)NCc1ccccc1F", "inhibition": "3.18% (inactive)"}, {"smiles": "CCCN1[C@@H]2c3ccc(C4=CCCC4)c(=O)n3C[C@@H]2[C@@H](CO)[C@@H]1C(=O)NCc1ccccn1", "inhibition": "-0.978% (inactive)"}, {"smiles": "O=C(C[C@@H]1C[C@@H]2c3cc(NC(=O)C4CCC4)ccc3O[C@@H]2[C@@H](CO)O1)NCc1ccccc1", "inhibition": "5.94% (inactive)"}, {"smiles": "CN(C)Cc1cn(CC[C@H]2CC[C@H](NC(=O)Nc3ccccc3F)[C@@H](CO)O2)nn1", "inhibition": "-13.2% (inactive)"}]}]}
